In PubChem BioAssay (Tox21):
Inconclusive results are not listed. Activity calls are given as the source filed them. Unless noted, calls follow the shape of the dose curve; as a rule, active = well fitted curve in the direction sought with a large enough effect in the repeat runs; inconclusive = weak or mixed curves; inactive = no such curve, though single readings can be large; an effect the other way counts as inactive or inconclusive.

Columns and labels:
[1] = qHTS assay to identify aromatase inhibitors - cell viability counter screen (AID 743084);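 also: cells stimulated with testosterone during compound exposure; nearly all actives have a fitted effect of over 55% in size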
[2] = qHTS assay to identify small molecule that activate the aryl hydrocarbon receptor (AhR) signaling pathway - cell viability counter screen (AID 743086);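 also: HepG2 liver cells carrying the AhR DRE luciferase reporter; series mostly up to about 70 µM; nearly all actives have a fitted effect of over 45% in size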
How it was run: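 Cytotoxicity counter screen: CellTiter-Fluor signal (30 min, 37 C) in 4000 HepG2 cells/well carrying the DRE-luciferase reporter, following 24 h compound exposure at 37 C.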

[3] = molecular target: Peroxisome proliferator-activated receptor gamma (Homo sapiens) (UniProt P37231); assay: qHTS assay to identify small molecule agonists of the peroxisome proliferator-activated receptor gamma (PPARg) signaling pathway (AID 743094; active = well fitted activation curve with a large enough effect in the signal ratio in the repeat runs, not every such curve was filed as active; the % refers to the signal ratio)
Sequence of Peroxisome proliferator-activated receptor gamma (Homo sapiens) (P37231 whole entry, looked up): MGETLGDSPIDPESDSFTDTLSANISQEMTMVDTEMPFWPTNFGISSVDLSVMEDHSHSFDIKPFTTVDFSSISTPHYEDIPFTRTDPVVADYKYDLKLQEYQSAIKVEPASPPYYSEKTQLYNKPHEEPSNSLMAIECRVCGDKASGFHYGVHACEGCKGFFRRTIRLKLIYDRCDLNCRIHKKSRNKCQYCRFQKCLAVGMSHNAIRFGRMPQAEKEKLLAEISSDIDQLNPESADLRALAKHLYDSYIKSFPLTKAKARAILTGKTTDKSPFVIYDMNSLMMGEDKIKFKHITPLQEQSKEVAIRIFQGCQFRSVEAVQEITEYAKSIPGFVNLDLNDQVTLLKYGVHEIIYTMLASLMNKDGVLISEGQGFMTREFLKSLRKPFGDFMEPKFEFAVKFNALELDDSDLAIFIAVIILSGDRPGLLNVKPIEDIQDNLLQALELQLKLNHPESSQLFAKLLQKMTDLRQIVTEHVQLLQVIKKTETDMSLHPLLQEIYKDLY
How it was run: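 Stably transfected HEK293H cells (GeneBLAzer PPARg UAS-bla) were incubated with test substances for 17 h at 37C after a 5 h pre-incubation; beta-lactamase activity was then detected by FRET substrate fluorescence.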

[4] = molecular target: Peroxisome proliferator-activated receptor gamma (Homo sapiens) (UniProt P37231); assay: qHTS assay to identify small molecule antagonists of the peroxisome proliferator-activated receptor gamma (PPARg) signaling pathway (AID 743191; calls by dose curve; also: series mostly up to about 63 µM; nearly all actives have a fitted effect of over 30% in size)
How it was run: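 Beta-lactamase reporter under UAS control in HEK293H PPARg-bla cells; compound treatment 17 h at 37C. Read-out: fluorescence intensity after 1 h room-temperature incubation with LiveBLAzer B/G FRET substrate.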

[5] = qHTS assay to identify small molecule antagonists of the peroxisome proliferator-activated receptor gamma (PPARg) signaling pathway - cell viability counter screen (AID 743194); also: nearly all actives have a fitted effect of over 55% in size
How it was run: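 Viability was measured as CellTiter-Glo luminescence in GeneBLAzer PPARg UAS-bla HEK293H cells. These cells had been exposed 17 h at 37 C to compounds together with rosiglitazone at 50 nM final, with the beta-lactamase readout taken in the same wells.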

[6] = qHTS assay for small molecule agonists of the antioxidant response element (ARE) signaling pathway - cell viability counter screen (AID 743203; calls by dose curve; also: nearly all actives have a fitted effect of over 55% in size)
How it was run: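 Cells (ARE-bla HepG2, 2,000/well) receive DMSO-dissolved compounds after a 5 hrs rest. Plates incubate 16 hrs at 37C/5% CO2. CellTiter-Glo luminescence is then recorded after 30 min at room temperature.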

[7] = qHTS assay for small molecule activators of the heat shock response signaling pathway - cell viability counter screen (AID 743209); also: nearly all actives have a fitted effect of over 50% in size
How it was run: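 Quantitative HTS format, Tox21 10K library. HeLa cells carrying an HSE-driven beta-lactamase reporter were treated 5 h at 37 C, then assessed for viability by CellTiter-Glo luminescence.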

[8] = qHTS assay for small molecule activators of the heat shock response signaling pathway (AID 743210; active = well fitted activation curve with a large enough effect in the signal ratio in the repeat runs, with a control signal flat, not every such curve was filed as active; the % refers to the signal ratio;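 also: HeLa cells with beta-lactamase reporter driven by heat shock elements; series mostly up to about 63 µM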)
How it was run: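 In HSE-bla HeLa cells, 5 h compound incubation (37 C) precedes addition of LiveBLAzer B/G substrate; after 2.5 h at room temperature, fluorescence intensity indicates reporter induction.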

[9] = qHTS assay to identify small molecule agonists of the peroxisome proliferator-activated receptor delta (PPARd) signaling pathway - cell viability counter screen (AID 743211); also: nearly all actives have a fitted effect of over 55% in size
How it was run: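 HEK293H PPARd-bla, 3000 cells/well; 5 h preincubation 37C/5% CO2; cpd in DMSO, 17 h 37C; B/G FRET substrate 2 h RT; CellTiter-Glo 30 min RT, luminescence.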

[10] = molecular target: Peroxisome proliferator-activated receptor delta (Homo sapiens) (UniProt Q03181); assay: qHTS assay to identify small molecule agonists of the peroxisome proliferator-activated receptor delta (PPARd) signaling pathway (AID 743212; calls by dose curve)
Sequence of Peroxisome proliferator-activated receptor delta (Homo sapiens) (Q03181 whole entry, looked up): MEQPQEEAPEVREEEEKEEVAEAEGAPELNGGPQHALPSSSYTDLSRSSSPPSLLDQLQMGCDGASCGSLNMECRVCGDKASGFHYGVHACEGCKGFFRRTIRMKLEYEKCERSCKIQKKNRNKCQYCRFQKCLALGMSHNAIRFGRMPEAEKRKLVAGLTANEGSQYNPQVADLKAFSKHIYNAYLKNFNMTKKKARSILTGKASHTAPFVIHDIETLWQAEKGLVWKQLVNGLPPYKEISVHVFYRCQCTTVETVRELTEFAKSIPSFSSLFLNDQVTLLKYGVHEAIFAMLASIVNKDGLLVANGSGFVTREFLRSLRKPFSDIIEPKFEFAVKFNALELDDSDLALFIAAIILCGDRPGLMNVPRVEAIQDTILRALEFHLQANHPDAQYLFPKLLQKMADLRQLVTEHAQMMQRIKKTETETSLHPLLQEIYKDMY
How it was run: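 HEK293H UAS-bla reporter cells, human PPARd system; compounds delivered in DMSO after 5 h plating, then at 37 C. Beta-lactamase FRET read, 2 h RT substrate step.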

[11] = qHTS assay to identify small molecule antagonists of the peroxisome proliferator-activated receptor delta (PPARd) signaling pathway - cell viability counter screen (AID 743213); also: nearly all actives have a fitted effect of over 50% in size
How it was run: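 CellTiter-Glo was added to PPARd-bla HEK293H wells following 17 h compound treatment in the presence of 300 nM L165041. Luminescence was recorded after 30 min at room temperature.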

[12] = molecular target: Peroxisome proliferator-activated receptor delta (Homo sapiens) (UniProt Q03181); assay: qHTS assay to identify small molecule antagonists of the peroxisome proliferator-activated receptor delta (PPARd) signaling pathway (AID 743215; active = well fitted inhibition curve with a large enough effect in the signal ratio in the repeat runs, not every such curve was filed as active; the % refers to the signal ratio;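 also: cells stimulated with agonist L165041 at 300 nM final during compound exposure; series mostly up to about 62 µM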)
How it was run: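 Antagonist-mode beta-lactamase reporter screen: HEK293H cells with UAS-bla under PPARd control, stimulated by 300 nM L165041 (final) alongside test compound for 17 h at 37 C, then FRET fluorescence after 2 h substrate incubation.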

[13] = molecular target: Bile acid receptor (Homo sapiens) (UniProt Q96RI1); assay: qHTS assay to identify small molecule antagonists of the farnesoid-X-receptor (FXR) signaling pathway (AID 743217; active = well fitted inhibition curve with a large enough effect in the signal ratio in the repeat runs, not every such curve was filed as active; the % refers to the signal ratio)
Sequence of Bile acid receptor (Homo sapiens) (Q96RI1 whole entry, looked up): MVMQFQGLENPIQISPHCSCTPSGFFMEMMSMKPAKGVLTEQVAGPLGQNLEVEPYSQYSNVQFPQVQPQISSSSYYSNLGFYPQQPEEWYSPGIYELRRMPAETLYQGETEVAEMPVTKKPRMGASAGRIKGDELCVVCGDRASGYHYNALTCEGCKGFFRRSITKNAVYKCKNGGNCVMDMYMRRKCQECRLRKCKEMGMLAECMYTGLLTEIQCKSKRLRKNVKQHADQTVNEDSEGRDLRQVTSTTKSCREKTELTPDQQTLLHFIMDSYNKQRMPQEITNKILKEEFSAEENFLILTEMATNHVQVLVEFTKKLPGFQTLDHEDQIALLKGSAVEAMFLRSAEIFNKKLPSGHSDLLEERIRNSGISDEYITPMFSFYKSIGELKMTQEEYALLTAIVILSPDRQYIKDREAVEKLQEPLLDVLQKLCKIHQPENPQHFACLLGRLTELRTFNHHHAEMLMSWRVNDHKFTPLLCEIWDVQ
How it was run: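 Beta-lactamase reporter under UAS control in HEK 293T cells; compound exposure 16 h at 37 °C in the presence of chenodeoxycholic acid (50 uM final); signal from B/G FRET substrate after 2 h at room temperature.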

[14] = qHTS assay to identify small molecule agonists of the farnesoid-X-receptor (FXR) signaling pathway - cell viability counter screen (AID 743218); also: nearly all actives have a fitted effect of over 45% in size
How it was run: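 In GeneBLAzer FXR-UAS-bla HEK 293T cells, compounds act for 16 h at 37 C. Cell viability is then scored in the reporter wells by CellTiter-Glo, 30 min at RT, luminescence.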

[15] = molecular target: Bile acid receptor (Homo sapiens) (UniProt Q96RI1); assay: qHTS assay to identify small molecule agonists of the farnesoid-X-receptor (FXR) signaling pathway (AID 743220; active = well fitted activation curve with a large enough effect in the signal ratio in the repeat runs, not every such curve was filed as active; the % refers to the signal ratio)
How it was run: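 Beta-lactamase reporter under UAS control in GeneBLAzer FXR HEK 293T cells (5000/well) measured with LiveBLAzer FRET substrate after 2 h at room temperature. Compound exposure lasted 16 h at 37C.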

[16] = qHTS assay to identify small molecule antagonists of the farnesoid-X-receptor (FXR) signaling pathway - cell viability counter screen (AID 743221; active = well fitted cell-killing curve with a large enough effect in the repeat runs, not every such curve was filed as active; also: nearly all actives have a fitted effect of over 50% in size)
How it was run: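 Luminescence from CellTiter-Glo measures cytotoxicity in GeneBLAzer FXR-UAS-bla HEK 293T cells. Cells were exposed to compounds with 50 uM chenodeoxycholic acid (final) for 16 h at 37 C, in wells also used for the reporter readout.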

[17] = molecular target: Vitamin D3 receptor (Homo sapiens) (UniProt P11473); assay: qHTS assay to identify small molecule agonists of the vitamin D receptor (VDR) signaling pathway (AID 743222; calls by dose curve)
Sequence of Vitamin D3 receptor (Homo sapiens) (P11473 whole entry, looked up): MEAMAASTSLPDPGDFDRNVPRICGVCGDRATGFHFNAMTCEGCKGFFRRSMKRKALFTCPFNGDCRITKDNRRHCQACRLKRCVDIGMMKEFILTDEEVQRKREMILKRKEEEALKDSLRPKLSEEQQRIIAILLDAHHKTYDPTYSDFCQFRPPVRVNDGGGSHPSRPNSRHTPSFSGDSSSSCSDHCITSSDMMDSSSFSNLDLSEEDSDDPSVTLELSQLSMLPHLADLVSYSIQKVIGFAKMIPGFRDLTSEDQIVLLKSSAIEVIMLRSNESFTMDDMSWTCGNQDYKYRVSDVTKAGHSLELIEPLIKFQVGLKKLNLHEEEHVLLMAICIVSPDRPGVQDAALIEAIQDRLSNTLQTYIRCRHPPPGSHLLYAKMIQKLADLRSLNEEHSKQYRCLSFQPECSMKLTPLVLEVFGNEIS
How it was run: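 Agonist activity measured in VDR-bla reporter cells. Exposure 16 h, 37C, 5% CO2; detection by B/G FRET substrate, 2 h RT.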

[18] = molecular target: Vitamin D3 receptor (Homo sapiens) (UniProt P11473); assay: qHTS assay to identify small molecule antagonists of the vitamin D receptor (VDR) signaling pathway (AID 743223; active = well fitted inhibition curve with a large enough effect in the signal ratio in the repeat runs, not every such curve was filed as active; the % refers to the signal ratio)
How it was run: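 Antagonist mode uses 1alpha,25-dihydroxyvitamin D3 at 3 nM final as stimulus. VDR-bla cells receive compounds in DMSO, incubate 16 h at 37C, then a beta-lactamase FRET substrate for 2 h at room temperature before fluorescence measurement.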

[19] = qHTS assay for small molecule agonists of the antioxidant response element (ARE) signaling pathway (AID 743202; active = well fitted activation curve with a large enough effect in the signal ratio in the repeat runs, not every such curve was filed as active; the % refers to the signal ratio)
How it was run: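 An ARE-responsive beta-lactamase gene stably integrated in HepG2 cells serves as reporter. After 5 h plating and 16 h compound incubation at 37 C, fluorescence of the B/G FRET substrate was measured.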
% is scaled to controls: 0 for no effect and ±100 for the full control effect.

Cc1ccc(Nc2ccc(O)c3c2C(=O)c2ccccc2C3=O)cc1
inactive: Potency [1] | Potency [2] | outcome [3] | outcome [4] | Potency [5] | outcome [6] | outcome [7] | outcome [8] | Potency [9] | outcome [10] | Potency [11] | outcome [12] | outcome [13] | outcome [14] | outcome [15] | Potency [16] | outcome [17] | outcome [18]

NC(=O)c1ncn([C@@H]2O[C@H](CO)[C@@H](O)[C@H]2O)c1O
inactive: Potency [1] | Potency [2] | outcome [3] | Potency [5] | outcome [6] | outcome [7] | Potency [9] | outcome [10] | Potency [11] | outcome [12] | outcome [14] | outcome [15] | Potency [16]

N[C@@H](CS)C(=O)O
inactive: Potency [1] | Potency [2] | outcome [3] | Potency [5] | outcome [6] | outcome [7] | outcome [8] | Potency [9] | outcome [10] | Potency [11] | outcome [12] | outcome [14] | Potency [16] | outcome [17]

COc1ccc(COC=O)cc1
inactive: Potency [1] | Potency [2] | outcome [3] | Potency [5] | outcome [6] | outcome [7] | Potency [9] | outcome [10] | Potency [11] | outcome [12] | outcome [13] | outcome [14] | outcome [15] | Potency [16]

CC(C)(C)OC(=O)N1C[C@@H](F)C[C@H]1C(=O)O
inactive: Potency [1] | Potency [2] | outcome [3] | outcome [4] | Potency [5] | outcome [6] | outcome [7] | outcome [8] | Potency [9] | outcome [10] | Potency [11] | outcome [12] | outcome [14] | Potency [16] | outcome [17] | outcome [18]

CCCCCCC(=O)OCC
inactive: Potency [1] | Potency [2] | outcome [3] | Potency [5] | outcome [6] | outcome [7] | outcome [8] | Potency [9] | outcome [10] | Potency [11] | outcome [12] | outcome [14] | Potency [16] | outcome [18]

c1ccc(CCCc2ccccn2)cc1
inactive: Potency [1] | Potency [2] | outcome [3] | outcome [4] | Potency [5] | outcome [6] | outcome [7] | outcome [8] | Potency [9] | Potency [11] | outcome [13] | outcome [14] | outcome [15] | Potency [16] | outcome [17]

Nc1[nH]c(=O)ncc1F
inactive: Potency [1] | Potency [2] | outcome [3] | outcome [4] | Potency [5] | Potency [19] | outcome [6] | outcome [7] | outcome [8] | Potency [9] | Potency [11] | outcome [12] | outcome [13] | outcome [14] | outcome [15] | Potency [16] | outcome [17] | outcome [18]

c1ccc(SCCSc2ccccc2)cc1
inactive: Potency [1] | Potency [2] | outcome [3] | Potency [5] | Potency [19] | outcome [6] | outcome [7] | outcome [8] | Potency [9] | outcome [10] | Potency [11] | outcome [12] | outcome [13] | outcome [14] | outcome [15] | Potency [16] | outcome [17] | outcome [18]

CC/C=C\CCCCO
inactive: Potency [1] | Potency [2] | outcome [3] | Potency [5] | Potency [19] | outcome [6] | outcome [7] | outcome [8] | Potency [9] | Potency [11] | outcome [14] | Potency [16] | outcome [17] | outcome [18]

CC(=O)CCc1ccc(O)cc1
inactive: Potency [1] | Potency [2] | outcome [3] | outcome [4] | Potency [5] | outcome [6] | outcome [7] | outcome [8] | Potency [9] | outcome [10] | Potency [11] | outcome [12] | outcome [14] | Potency [16]

CCN1CCCC1CNC(=O)c1cc(S(N)(=O)=O)ccc1OC (stereo not given)
inactive: Potency [1] | Potency [2] | outcome [3] | outcome [4] | Potency [5] | outcome [6] | outcome [7] | outcome [8] | Potency [9] | outcome [14] | Potency [16] | outcome [17] | outcome [18]

C[N+](C)(C)CC[N+]1(C)Cc2c(Cl)c(Cl)c(Cl)c(Cl)c2C1
inactive: Potency [1] | Potency [2] | outcome [3] | outcome [4] | Potency [5] | outcome [6] | outcome [7] | outcome [8] | Potency [9] | outcome [10] | Potency [11] | outcome [12] | outcome [14] | Potency [16] | outcome [18]

Cc1cc(C)cc(OCC2CNC(=O)O2)c1 (stereo not given)
inactive: Potency [1] | Potency [2] | outcome [3] | outcome [4] | Potency [5] | Potency [19] | outcome [6] | outcome [7] | outcome [8] | Potency [9] | outcome [10] | Potency [11] | outcome [13] | outcome [14] | outcome [15] | Potency [16] | outcome [18]

CCCC(=O)O[C@]1(C(=O)CCl)[C@@H](C)C[C@H]2[C@@H]3CCC4=CC(=O)C=C[C@]4(C)[C@@]3(F)C(=O)C[C@@]21C
inactive: Potency [1] | Potency [2] | outcome [3] | Potency [5] | outcome [6] | outcome [8] | Potency [9] | outcome [10] | Potency [11] | outcome [12] | outcome [13] | outcome [14] | outcome [15] | Potency [16] | outcome [17]

NC(=S)Nc1cccc2ccccc12
inactive: activity change, negative = cytotoxicity [1] 1.26% [at 8.47 µM] | viability change, negative = cytotoxic [2] 1.55% [at 8.47 µM] | activation [3] -10.4% [at 7.08 µM] | activity change, negative = cytotoxicity [5] 9.83% [at 5.95 µM] | activation [19] -5.35% [at 8.36 µM] | viability change, negative = cytotoxic [6] 10% [at 8.36 µM] | activity change, negative = cytotoxicity [7] -5.69% [at 5.95 µM] | activity change, negative = cytotoxicity [9] -1.16% [at 5.95 µM] | activation [10] -6.49% [at 5.95 µM] | viability change, negative = cytotoxic [11] 5.98% [at 6.26 µM] | ratio activity, negative = inhibition [12] -0.221% [at 6.26 µM] | viability change, negative = cytotoxic [14] 18.3% [at 5.95 µM] | activity change, negative = cytotoxicity [16] 8.25% [at 5.95 µM] | activation [17] 4.28% [at 6.01 µM] | activity change, negative = inhibition [18] -15.5% [at 6.95 µM]

NC1CCN(c2cccc(Cl)n2)CC1
inactive: Potency [1] | Potency [2] | outcome [3] | outcome [4] | Potency [5] | outcome [6] | outcome [7] | outcome [8] | Potency [9] | outcome [10] | Potency [11] | outcome [13] | outcome [14] | outcome [15] | Potency [16] | outcome [17] | outcome [18]
